Active and inactive are the calls of the source. No rule for the calls is given here.
Each compound was assayed on HIV-1 nucleocapsid protein NCp7 (binding to TG oligonucleotide) (assay: HIV Nucleocapsid (AID 346;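 also: potency is for inhibitors that block NC binding and lower polarization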)). Details: HIV-1 NC / fluorescein-TGTGTGTG probe, fluorescence polarization.
Outline: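 Reagents dispensed (10 nM TG4xF, 100 nM HIV-1 NC), plates spun, compounds pin-transferred, then incubated 1 hr at room temperature before FP imaging. Buffer: Hepes pH 7.5, 250mM NaCl, 1uM ZnCl2, 100 uM TCEP, 5 mM 2-mercaptoethanol.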
For `CN(C)c1ncc2nc(-c3cccc(C#N)c3)c(=O)n(C)c2n1`, the Potency was > 20 µM (inactive).
For `COc1ccc(-n2c(=O)cnc3cnc(N4CCN(C)CC4)nc32)cc1`, the Potency was > 20 µM (inactive).
For `N#CCCn1c(=O)c(-c2ccccc2)nc2cnc(OCc3ccccc3)nc21`, the Potency was > 20 µM (inactive).
For `N#Cc1ccccc1-c1ccc2ncnc(NC3CC3)c2c1`, the Potency was > 20 µM (inactive).
In the case of `CN1CCN(c2ncc3nc(-c4cccs4)c(=O)n(Cc4cccs4)c3n2)CC1`, the Potency is reported as > 20 µM (inactive).
`CNc1ncnc2ccc(-c3ccccc3CN(C)C)cc12` was tested, and the Potency was > 20 µM (inactive).
For `O=C(Nc1cccc(F)c1)N1CCC2(CC1)CCN(C(=O)c1cc(C(F)(F)F)cc(C(F)(F)F)c1)CC2`, the Potency was > 20 µM (inactive).
`CN(C)C(=O)c1ccc(-c2cncnc2NC2CCNCC2)cc1` was tested, and the Potency was > 20 µM (inactive).
With `COCCn1c(=O)c(-c2ccc(OC)cc2)nc2cnc(N3CCNCC3)nc21` the Potency was > 20 µM (inactive).
With `CN(C)c1ncc2nc(-c3cccs3)c(=O)n(C[C@H]3CCCO3)c2n1` the Potency was > 20 µM (inactive).
In the case of `CCNc1ncc2nc(-c3cn(C)c4ccccc34)c(=O)n(-c3ccc(OC)cc3)c2n1`, the Potency is reported as 3.86 µM (active).
`Cn1c(=O)c(-c2cccc(F)c2)nc2cncnc21` was tested, and the Potency was > 20 µM (inactive).
With `COc1ccc(-c2nc3cnc(N4CCOCC4)nc3n(C)c2=O)cc1` the Potency was > 20 µM (inactive).
With `COCCn1c(=O)c(-c2cccc(C#N)c2)nc2cnc(Oc3cccc(Cl)c3)nc21` the Potency was > 20 µM (inactive).
`O=c1c(-c2ccccc2)nc2cnc(N3CCOCC3)nc2n1C1CC1` was tested, and the Potency was > 20 µM (inactive).

— PubChem BioAssay (NCATS)
Potency is read from the fitted curve at half-maximal effect.
